# Tg IFNy HTS: inhibitors of Toxoplasma gondii growth with IFN-gamma; Toxoplasma gondii growth in IFN-gamma-treated host cells; hits give low values; activity change, negative = inhibition, % (concentration not given with the values); 69,000 tested, 3.8% active; in the data active means activity change below about -70%, passing the limit was not always enough;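 further: host cells are HeLa cells infected with Toxoplasma gondii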
# Active calls of the source: *; i = inactive; ! = repeats disagree. Shown is part of a subset that was picked to be rich in hits.
SMILES,Tg IFNy HTS
COc1cccc(CNc2ncc(-c3ccncc3)c(-c3cccs3)n2)c1,-52
CC(C)c1nn(C)c2c1C(c1nc(-c3ccc(Cl)cc3)no1)CC(=O)N2 (configuration not stated),-85*
COc1ccccc1NC(=O)N1C[C@@H]2N[C@H](C1)C2c1ccc(-c2cccc(C#N)c2)cc1 (some centres not stated),-33
CC1CCc2cc(F)ccc2N1C(=O)c1cc2cccnc2n(Cc2ccccc2F)c1=O (configuration not stated),-28
Cc1ccc(C(=O)Nc2ccc(-c3nc(Cn4cccn4)c(C)o3)cc2)s1,65
CCCn1ccnc1CN1CCCC(c2nn(C)c(=O)n2CC)C1 (configuration not stated),4
Cc1ncc(CO)c(CO)c1O,6
COc1ncccc1-c1[nH]cnc1-c1ccccc1,-15
Cc1cccc(-c2nc(C)c(CCNS(=O)(=O)c3ccc(I)cc3)s2)c1,i
COc1cccc(-c2nc3c(s2)CN(S(=O)(=O)c2cc(C)ccc2C)CC3)c1,-102*
CN1C(=O)c2cc(NC(=O)c3ccc(C(F)(F)F)cc3)ccc2OC[C@H]2O[C@H](CC(=O)NCc3ccc4c(c3)OCO4)CC[C@H]21,-37
Cc1cc(C(=O)N2CCC3(CC(NS(C)(=O)=O)C3)C2)n[nH]1 (configuration not stated),12
Cc1ccc(S(=O)(=O)Nc2cc(=O)[nH]c(SCc3ccccc3Cl)n2)cc1,-2
CNC(=O)c1ccc(-c2nc(CN3CCN(S(=O)(=O)c4ccc(OC)cc4)CC3)c(C)o2)cc1,14
Cc1ccc(-c2ccc(=O)[nH]n2)cc1-n1cnnc1,8
FC(F)(F)c1cc(CO[C@H]2CCCN[C@H]2c2ccccc2)cc(C(F)(F)F)c1,-81*!
COc1ccc(-c2nc(Cn3cnc4onc(-c5ccc(Cl)cc5)c4c3=O)c(C)o2)c(OC)c1,75
COc1cc(-c2ncn(/C=C\C(=O)OC(C)C)n2)cc(C(F)(F)F)c1,-85*
Cc1ccc(S(=O)(=O)NCc2nc(-c3ccccc3)oc2C)cc1C,-106*
Cc1cccc2[nH]c(CCNC(=O)[C@H]3CCCO3)nc12,-39
CC1CC(C)(C)N2C(=O)C(=O)c3cc(OC(=O)c4ccccc4)cc1c32 (configuration not stated),-96*
CCn1c(C2CCN(C(=O)Cn3nc4ccccc4n3)CC2)nn(C)c1=O,-1
S=C(NCCc1ccccn1)NC1CC2CCC1C2 (configuration not stated),62
S=C(Nc1ccc(Cl)cc1Cl)NC(Cn1ccnc1)c1ccccc1 (configuration not stated),-35
CCN(CC)C(=O)c1cc2cccnc2n(Cc2ccccc2F)c1=O,-13
SMILES,Tg IFNy HTS
Cc1nccn1-c1ccc(CNC(=O)c2cn(-c3ccccc3)nn2)cc1,-22
Cc1ccc(S(=O)(=O)N(C)c2c(C)ccc(S(=O)(=O)n3nc(C)cc3C)c2C)cc1,2
C=CCN1C(=O)CC2C1CCN2C(=O)Cc1ccsc1 (configuration not stated),83
COc1ccccc1C(=O)Nc1ccc(-c2nc(-c3ccc(C)cc3)co2)cc1,-55
CCN1CC2CN(C(=O)NCc3ccccc3)CC(C1)O2,291
CC(C)C(=O)N1CCN(S(=O)(=O)C2CC2)CC2(CC(=O)N(C)C2)C1 (configuration not stated),1
CNCCCCc1cnc(C)c2[nH]c3ccccc3c12,-95*
CN(C)CCO[C@@H]1CC[C@@H]2[C@H]1OCCN2S(C)(=O)=O,-4
CCSc1nnc2c(n1)OC(c1cccc(F)c1)N(C(C)=O)c1ccccc1-2 (configuration not stated),81
COc1ccc(-c2nc(CN3C(=O)C(O)(c4ccccc4)c4ccccc43)c(C)o2)cc1 (configuration not stated),-78*
COc1ccc(-c2nccc(C(F)(F)F)n2)cn1,62
CC(C)NC(=O)Nc1cccc2c1O[C@H](CN(C)C(=O)Nc1ccccc1)[C@@H](C)CN([C@@H](C)CO)C2=O,-12
Cc1ccc(Nc2nc(C(=O)N(C)Cc3ccccc3)nc3ccccc23)cc1,-77*
O=C(/C=C/c1ccccc1)c1ccccc1,28
COc1ccc(N2CCOCC3(CCCN(C(=O)c4ccc[nH]4)C3)C2)cc1 (configuration not stated),7
C[C@@H]1CN([C@H](C)CO)C(=O)c2cc(NS(=O)(=O)c3cn(C)cn3)ccc2O[C@H]1CN(C)C(=O)Nc1cccc2ccccc12,-1
COc1ccc(-c2nccn2-c2ccc(Cl)cc2)c(OC)c1OC,2
CC(=O)N[C@H]1CCN(c2nc(-c3ccncc3)nc3c2CCN(C(C)=O)C3)C1,-5
CC1CCc2cc(F)ccc2N1C(=O)CSc1ncc(-c2ccccc2)n1C1CCCC1 (configuration not stated),-80*
Cc1c(Nc2nc3nonc3nc2Nc2cccc(Cl)c2)c(=O)n(-c2ccccc2)n1C,-24
CCN(CC)C(=O)c1nc(-c2ccc(C)cc2)n2c1CCCCC2,-32
Cc1cnn(Cc2nc(-c3ccc(NC(=O)c4cc(F)ccc4Cl)cc3)oc2C)c1,-89*
COCCOc1ccc(N2CCN(CCn3ncc4c3nc(N)n3nc(-c5ccco5)nc43)CC2)cc1,-8
COc1cccc(-n2cc(CN(C)Cc3cnc(N(C)C)nc3)cn2)c1,3
CC(C)CN1C(=O)CO[C@H]2CN(c3ccccn3)C[C@@H]21,4
SMILES,Tg IFNy HTS
C[C@@H]1CN([C@@H](C)CO)C(=O)c2cc(NS(=O)(=O)c3cn(C)cn3)ccc2O[C@@H](C)CCCCO[C@@H]1CN(C)Cc1ccc2c(c1)OCO2,i
Cc1cccc(-c2ccc([C@H]3[C@H]4CN(S(=O)(=O)c5ccccc5F)CCCCN4[C@H]3CO)cc2)c1,-40
CC1N(c2cccnc2)C(=O)COC12CCN(Cc1ccoc1)CC2 (configuration not stated),73
CCCN(C)C[C@H]1Oc2cc(/C=C/c3ccccc3)ccc2S(=O)(=O)N([C@H](C)CO)C[C@@H]1C,-18
O=C(CSc1nnc(-c2ccccc2O)o1)Nc1nnc(-c2ccccc2)s1,49
CCC[C@H](Nc1nc(-c2ccc(NC(=O)NCC)c(OC)c2)ncc1C)c1cccnc1,-78*
Cc1ccccc1NC(=O)CN1C(=O)CCc2cc(S(=O)(=O)N3CCCCC3C)ccc21 (configuration not stated),38
COc1cc2ncnc(Nc3ccc(O)c(Br)c3)c2cc1OC,-74*
Cc1ccc(-c2cc(C(F)(F)F)nn2-c2ccc(S(N)(=O)=O)cc2)cc1,-63
CSc1nncc(-c2ccc(Cl)cc2)n1,-41
Cc1nnc(Sc2c(N)n(C)c(=O)[nH]c2=O)s1,3
CC(C)(Cc1ccc2ccccc2c1)NC[C@@H](O)COc1cccc(Cl)c1C#N,-72*
COC(=O)c1ccc(-c2noc(-c3c(O)c4ccccc4n(C)c3=O)n2)cc1,65
O=C(c1ccccc1)N1CCOC(c2nc(-c3ccccc3)no2)C1 (configuration not stated),108
CC/C=C/CC(=O)Nc1cccc(NC(=O)Cc2ccccc2)c1,-12
CCSc1nnc(C2CCCN(CC(=O)Nc3ccc4c(c3)OCO4)C2)n1CC (configuration not stated),56

# Source: PubChem
